Assay outcomes (PubChem BioAssay)
Only some compounds are listed: those with a hit (about 1.4% of all), similar ones and a draw of the others.
LDHA block: blocks human lactate dehydrogenase A | P00338 | purified LDHA, NADH/diaphorase-resazurin fluorescence; stronger effect = lower value | activity change, % (values are at about 110 or 230 µM) | hit rate 0.15% among 480,000 | AID 1347041; in the data active = activity change below about -30%; inconclusive = mostly about -25% to -30%;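 note: plate controls were DMSO wells for no effect and wells without enzyme for full effect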
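Enzyme activity of human lactate dehydrogenase 5 (2 nM; 0.06 mM NADH, 0.2 mM pyruvate, 5 min, RT) is measured via a resazurin/diaphorase fluorescence readout of residual NADH.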
TrxR1 substrate: is turned over as a substrate by rat TrxR1. O89049. purified TrxR1 substrate turnover, NADPH consumption readout. Potency, µM (doses to about 114 µM), for the others: at the highest dose activity change, negative = substrate turnover. hit rate 0.01% among 390,000. AID 588456; note: potency is the fitted concentration of half-maximal effect; nearly all actives have a fitted effect of over 50% in size
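Rat TrxR1, dispensed at 90 nM, was prereduced with 400 uM NADPH (final) for 5 min at ~22 deg C, then incubated with compound 15 min before 400 uM selenite. A first-read NADPH fluorescence drop versus no-compound background flagged substrates.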
PKM2 activator: PKM2 (human) enzyme activation. Potency, µM (top dose mostly 57.5 µM), for the others: at the top dose activation, hits mostly activators. hit rate 0.34% among 260,000. P14618. AID 1631. purified PKM2, Kinase-Glo ATP luminescence, activation; response scale: 0% is enzyme alone, no compound; note: potency is the fitted concentration of half-maximal effect; nearly all actives have a fitted effect of over 55% in size
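Purified hPK-M2 (>95%) run at intermediate activity with 0.1 mM ADP and 0.5 mM PEP in 50 mM imidazole pH 7.2, KCl, MgCl2; 1 h room temperature. ATP formed read by Kinase-Glo luminescence; normalized to uninhibited and no-enzyme controls.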
TrxR1 inh: blocks rat thioredoxin reductase 1 | O89049 | Potency, µM (doses to about 114 µM), for inactives: at the highest dose activity change, negative = inhibition, most hits filed as inhibitors | AID 588453 | hit rate 1% among 390,000 | recombinant rTrxR1, NADPH fluorescence consumption, selenite substrate; note: potency is the fitted concentration of half-maximal effect; nearly all actives have a fitted effect of over 65% in size
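Rat TrxR1 (90 nM in the dispensed reagent) was pre-reduced with 400 uM NADPH for 5 min at room temperature, then incubated with compound for 15 min. After 400 uM selenite was added, NADPH fluorescence (Ex 340/Em 450 nm) was followed for 8 min.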
mIDH1 inhibitor: human IDH1 R132H inhibition; hit rate 0.093% among 390,000; O75874; Potency, µM (titrated, usually from 76.6 µM), for inactives: at the top dose activity change, negative = inhibition, usual class: inhibitors; IDH1-R132H enzyme, NADPH consumption, diaphorase/resazurin fluorescence; note: potency is the fitted concentration of half-maximal effect; nearly all actives have a fitted effect of over 65% in size
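IDH1-R132H (0.5 ug/mL) preincubated 30 min with compound, then NADPH (0.016 mM) and alpha-KG (2 mM) added; 80 min at RT, pH 7.5. Remaining NADPH coupled via diaphorase/resazurin to fluorescence (540/590 nm); concentration-response curves normalized to no-enzyme control.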
GLS inhibitor: inhibitors of human glutaminase (GLS); O94925; GLS enzymatic activity, qHTS titration; Potency, µM (titrated, usually from 45.5 µM), without a hit: at the top dose activity change, negative = inhibition, usual class: inhibitors; hit rate 0.21% among 410,000; AID 624170; note: potency is the fitted concentration of half-maximal effect
Target sequence (O94925 whole entry, looked up): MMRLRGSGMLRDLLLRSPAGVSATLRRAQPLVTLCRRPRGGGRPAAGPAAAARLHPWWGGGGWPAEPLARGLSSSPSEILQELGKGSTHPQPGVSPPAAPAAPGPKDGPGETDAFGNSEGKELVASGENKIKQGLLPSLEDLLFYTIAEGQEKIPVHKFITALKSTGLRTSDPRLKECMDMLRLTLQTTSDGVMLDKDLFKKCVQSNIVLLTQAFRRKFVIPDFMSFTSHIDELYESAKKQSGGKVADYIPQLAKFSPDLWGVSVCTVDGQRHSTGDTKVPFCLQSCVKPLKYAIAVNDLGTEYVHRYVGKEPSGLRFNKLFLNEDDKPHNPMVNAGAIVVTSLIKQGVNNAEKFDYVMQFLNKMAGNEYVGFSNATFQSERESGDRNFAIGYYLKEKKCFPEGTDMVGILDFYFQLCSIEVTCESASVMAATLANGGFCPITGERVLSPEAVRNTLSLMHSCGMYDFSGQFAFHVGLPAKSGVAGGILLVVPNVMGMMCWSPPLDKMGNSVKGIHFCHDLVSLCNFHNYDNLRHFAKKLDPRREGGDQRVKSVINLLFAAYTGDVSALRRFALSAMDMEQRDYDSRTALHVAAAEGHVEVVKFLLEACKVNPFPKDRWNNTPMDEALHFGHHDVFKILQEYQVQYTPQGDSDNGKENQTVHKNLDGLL
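Coupled fluorescence readout: glutamate oxidase/HRP/Amplex Red detect glutamate formed by hKGA from L-glutamine (1 mM solution added). Buffer 45 mM KH2PO4 pH 8.2, 0.02% Tween-20; reads at t0 and 30 min RT.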
Active calls of the source: *; ? = inconclusive; / = no result given; [ ] = remark or other dose. Unless noted, calls come from the whole dose curve; as a rule, active = well fitted curve in the direction sought with a large enough effect; inconclusive = small, poorly fitted or top-dose-only effect, or another doubt; inactive = no such curve, though single readings can be large; an effect the other way counts as inactive or inconclusive. Unless noted, % is set by controls: 0 for no effect and ±100 for the full control effect.

SMILES | LDHA block | TrxR1 substrate | PKM2 activator | TrxR1 inh | mIDH1 inhibitor | GLS inhibitor
O=S(=O)(NCCO)c1ccc(Cl)cc1 | 7 | / | / | / | / | /
CCOc1cc(/C=C2\C(=O)N(Cc3ccco3)C(C)=C2C(=O)OC)ccc1O | 9 | -9% | 21% | 22µM* | 7% | 16%
CCOC(=O)c1c(N2C(=O)C3C4C=CC(O4)C3C2=O)sc2c1CCCC2 (stereo not given) | -1 | -2% | ? | 13µM* | 4% | 1%
O=C(Nc1cc2c(cc1C(=O)C1CC1)OCCO2)c1ccco1 | 4 | / | / | / | / | /
O=C(CSc1ccc2nnc(-c3ccccn3)n2n1)NCc1ccco1 | 5 | 14% | 5% | 45µM* | 1% | -23%
Cn1ncc2cc(NC(=S)NC(=O)c3ccccc3)ccc21 | -3 | -10% | -1% | 25µM* | 2% | 20%
COc1cccc(NC(=O)CSc2ccc3nnc(-c4ccncc4)n3n2)c1 | -10 | 8% | 1.8µM* | 20% | 8% | 0%
CC1CC=C2C(C#N)=C(N)C(C#N)(C#N)C(c3cccs3)C2C1 (stereo not given) | 12 | 10%[57.1 µM] | 12% | ? | 21µM* | -7%
C=C(CC)C(=O)c1ccc(OCC(=O)O)c(Cl)c1Cl | -10 | 6% | 0% | 40µM* | ? | 2%
CCNc1nc(NCC)nc(OCCOC(=O)Nc2ccccc2)n1 | -3 | 14%[57.1 µM] | 5% | 1%[57.1 µM] | 2% | 3%
CCCN(CCC)Cc1c(C)[nH]c2ccc(Br)cc2c1=O | -31* | / | / | / | / | /
COC(=O)C(NNc1ccc(F)cc1)(NC(=O)c1ccccc1)C(F)(F)F (stereo not given) | 5 | -9% | -7% | -20% | 2% | 25%
Cc1ccccc1C(=O)N1CCC(C(=O)N(CC(C)C)c2c(N)n(CC(C)C)c(=O)[nH]c2=O)CC1 | 1 | 19% | / | 51% | 3% | 1%
O=C(NNS(=O)(=O)c1ccccc1)c1cccnc1 | -1 | 3% | -2% | 17% | -3% | 16%
Cc1ccc(S(=O)(=O)N2CCN(C(=O)CCN3C(=O)c4ccccc4C3=O)CC2)cc1C | -13 | -10% | 5.6µM* | 6%[57.1 µM] | 13% | 9%
CC(C1=C(O)CC(C)(C)CC1=O)C1=C(O)CC(C)(C)CC1=O | 4 | / | / | / | / | /
O=C(CN1C(=O)C(=O)c2ccccc21)NCCc1ccccc1 | 1 | 3% | 32µM* | 14% | -1% | 1%
Brc1cccc[n+]1CCC[n+]1ccccc1Br | -65* | -12% | / | 6.3µM* | / | /
COCc1[nH]c(=S)c(C#N)cc1C(=O)OC | 0 | 1%[57.1 µM] | -2% | 14µM* | 8% | 0%
COc1ccc(C(=O)CC#N)c(OC)c1 | 1 | / | / | / | / | /
COc1ccccc1CC(=O)NC1CCCC1 | 8 | / | / | / | / | /
CN(C)c1ccc(CN(C(=O)/C=C/c2ccco2)C2CCS(=O)(=O)C2)cc1 (stereo not given) | -2 | -8%[57.1 µM] | 0% | -13%[57.1 µM] | 24% | -10%
Cc1ccc(N2C(=O)c3n[nH]c(C)c3C2c2ccc(O)cc2)cc1 (stereo not given) | -10 | / | / | / | / | /
CCCn1c(-n2nc(C)cc2C)nc2c1c(=O)n(Cc1cccc3ccccc13)c(=O)n2C | -1 | / | / | / | / | /
O=C1Nc2ccccc2C1Cc1ccccc1 (stereo not given) | 0 | -3%[57.1 µM] | 4% | 13%[2.29 µM] | 11% | -6%
OCC1O[C@H]([S-])[C@H](O)[C@@H](O)[C@@H]1O.[Au+] (stereo not given in full) | / | 13%[57.1 µM] | / | 0.25µM* | / | /
Cn1cnc([N+](=O)[O-])c1Sc1nc(N)nc2c1ncn2Cc1ccccc1 | -5 | -8% | / | 6.3µM* | 5% | 3%
